Bioassay records: PubChem BioAssay, Sanford-Burnham Center for Chemical Genomics
Only some compounds are listed: those with a hit (about 1.5% of all), similar ones and a draw of the others.
NPR1 activator: GC-A stimulated cGMP production enhancers – HEK293 GC-A cells, cGMP TR-FRET, EC30 ANP, primary screen; activation, % at 10 µM; 0% at EC30 ANP, 100% saturating ANP; Atrial natriuretic peptide receptor 1 (Homo sapiens), P16066; AID 1671463, 2021; 0.14% of 370,000 active; in the data active = activation above about 40%
Target sequence (P16066 whole entry, looked up): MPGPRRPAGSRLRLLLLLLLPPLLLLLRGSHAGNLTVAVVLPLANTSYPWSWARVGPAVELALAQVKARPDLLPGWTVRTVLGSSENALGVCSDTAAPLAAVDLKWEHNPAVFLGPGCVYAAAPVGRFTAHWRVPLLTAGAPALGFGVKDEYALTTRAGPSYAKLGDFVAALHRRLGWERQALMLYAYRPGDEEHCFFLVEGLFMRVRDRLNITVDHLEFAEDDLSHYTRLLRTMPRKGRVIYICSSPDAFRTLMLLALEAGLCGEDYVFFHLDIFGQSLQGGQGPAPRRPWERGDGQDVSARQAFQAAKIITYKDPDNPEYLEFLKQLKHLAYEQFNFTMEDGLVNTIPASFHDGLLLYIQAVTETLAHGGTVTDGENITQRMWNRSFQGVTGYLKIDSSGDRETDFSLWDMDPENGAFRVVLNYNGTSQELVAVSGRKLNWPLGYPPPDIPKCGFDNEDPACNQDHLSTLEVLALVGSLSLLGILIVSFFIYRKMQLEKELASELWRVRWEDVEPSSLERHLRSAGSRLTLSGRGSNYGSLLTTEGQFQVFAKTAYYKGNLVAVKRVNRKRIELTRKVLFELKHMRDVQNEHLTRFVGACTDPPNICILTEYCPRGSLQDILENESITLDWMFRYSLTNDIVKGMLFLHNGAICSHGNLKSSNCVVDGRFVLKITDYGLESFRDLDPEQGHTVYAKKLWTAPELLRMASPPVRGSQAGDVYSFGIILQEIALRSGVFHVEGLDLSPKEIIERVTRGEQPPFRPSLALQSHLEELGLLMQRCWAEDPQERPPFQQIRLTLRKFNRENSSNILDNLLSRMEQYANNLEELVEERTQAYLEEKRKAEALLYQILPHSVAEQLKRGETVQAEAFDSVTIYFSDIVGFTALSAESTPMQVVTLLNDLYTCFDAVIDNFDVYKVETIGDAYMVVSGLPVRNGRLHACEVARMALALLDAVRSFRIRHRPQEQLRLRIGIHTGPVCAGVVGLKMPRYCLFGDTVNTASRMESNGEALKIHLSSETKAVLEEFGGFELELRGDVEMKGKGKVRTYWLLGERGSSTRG
Neddylation inh: inhibitors of cullin neddylation, primary screen, biochemical, TR-FRET, uHTS, NAE and Ubc12 | AID 651699, 2012 | NEDD8-conjugating enzyme Ubc12 (Homo sapiens) + NEDD8-activating enzyme E1 regulatory … | inhibition, % at 25 µM | 0.58% of 360,000 active; in the data active = inhibition above about 36%
GC-B act: human GC-B receptor activators, primary screen, HEK293 GC-B cells, cGMP TR-FRET, EC30 CNP; Atrial natriuretic peptide receptor 2 (Homo sapiens), P20594; 0% at EC30 CNP, 100% saturating CNP; activation, % at 10 µM; 0.11% of 370,000 active;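 active = activation at 10 µM reaching about 35% in either raw or pattern-adjusted values, limit read from the data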
NadD block: inhibitors of S. aureus NadD, primary screen, biochemical, colorimetric, uHTS; Nicotinate-nucleotide adenylyltransferase NadD (Staphylococcus aureus N315); purified NadD enzyme, colorimetric absorbance read-out; inhibition, % at 20 µM; 0.78% of 360,000 active; in the data active = inhibition above about 26%
NadD inh conf: inhibitors of S. aureus NadD, confirmation, biochemical, colorimetric, single concentration; purified S. aureus NadD, colorimetric enzyme assay; inhibition, % at 20 µM; shares compounds with NadD block; 13% of 2,000 active; in the data active = inhibition mostly above about 42%, no sharp cut-off; inactive = mostly below about 42%
An asterisk follows results filed as active; i = inactive; . = not tested or not shown.

SMILES	NPR1 activator	Neddylation inh	GC-B act	NadD block	NadD inh conf
O=C(c1ccccc1OCc1ccccc1)N(Cc1ccccn1)CC1CCCO1 (configuration not stated)	-7	.	-1	.	.
O=C(COc1ccccc1)NCC(=O)N/N=C/c1ccccc1	1	-1	0	-3	.
COC(=O)C1=C(O)/C(=C\c2ccc(CNC(=O)C(=O)Nc3ccc(C)c(C)c3)o2)N=C1C	0	4	0	34*	7
COc1cc(/C=C/C(=O)c2ccc(NS(=O)(=O)c3ccc(C)cc3)cc2)ccc1OC(F)F	-3	14	-1	8	.
NC(=O)[C@H]1CC2(CC(c3cccc(NC(=O)COc4ccc(Cl)cc4)c3)=NO2)CN1C(=O)c1ccccc1C(=O)c1ccccc1 (some centres not stated)	-1	-90	-5	31*	40
CCOC(=O)C1=C(C)Nc2nc3ccccc3n2C1c1ccc(O)cc1 (configuration not stated)	-7	29	1	0	.
COc1ccc(-c2cc(C(=O)NNC(=S)NC(=O)c3c(-c4ccccc4)noc3C)[nH]n2)cc1	-4	6	-7	42*	52*
CC1(C)CC(=O)N(CC(=O)N2CCN(c3cccc(C(F)(F)F)c3)CC2)c2ccccc2S1(=O)=O	4	.	-5	.	.
O=C(Nc1nnc(N2CCCCCC2)s1)c1cc(-c2ccc(Br)cc2)on1	3	33	-9	14	.
COc1ccc(-c2n[nH]c(C)c2-c2ccc(Cl)cc2)c(O)c1	7	14	1	-2	.
Cc1ccc2nc(NC(=O)C3CCN(S(=O)(=O)c4cc([N+](=O)[O-])ccc4Cl)CC3)sc2c1	3	-11	1	31*	0
O=c1c2sc3nc(N4CCOCC4)c4c(c3c2ncn1CCc1ccccc1)CCCC4	16	-133	23	3	.
Oc1ccc(C[C@H]2CN([C@@H](Cc3ccccc3)CN3CCCC3CN3C(=S)NC[C@@H]3Cc3ccccc3)C(=S)N2CCc2ccccc2)cc1 (some centres not stated)	0	-5	-2	37*	10
CC1(C)CC(=O)C=C(c2ccccc2F)C1=O	0	.	7	.	.
COc1ccc(-c2nc3c(c(SCC(=O)Nc4cccc(O)c4)n2)Cc2c(CO)cnc(C)c2O3)cc1	-24	-4	-8	50*	18
O=C(CSc1nnc(-c2cccnc2)n1-c1ccc(Cl)cc1)c1ccc(F)cc1	-3	.	-6	.	.
O=C(c1cccc(S(=O)(=O)N2CCN(c3ccc(F)cc3)CC2)c1)N1CCCCCCC1	7	9	5	-3	.
COc1ccc(C(=O)c2[nH]c(N)c(C(=O)NCCc3c[nH]c4ccccc34)c2-c2ccc(Br)cc2)cc1	-4	13	-4	44*	29
O=C(Nc1cccc(-c2csc(Nc3cccc(C(F)(F)F)c3)n2)c1)c1cc([N+](=O)[O-])cc(C(F)(F)F)c1	-5	-11	1	37*	1
Cc1cc2cc(C(c3nnnn3Cc3ccco3)N3CCc4ccccc43)c(=O)[nH]c2cc1C (configuration not stated)	-3	7	1	32*	26
Cc1ccccc1NC(=O)c1ccc(NS(=O)(=O)c2cc(C(C)(C)C)cc(C)c2C)cc1	-5	23	1	41*	26
O=C(NC(=S)Nc1cccc(S(=O)(=O)NC2=NCCC2)c1)c1cc(-c2ccco2)nc2ccccc12	0	1	-4	41*	52*
CCOC(=O)N1CCN(C(=O)C[C@H]2C[C@@]3(C(=O)OC)C(=C[C@H](C4CCCC4)O[C@@H]3C)N(Cc3cccc4ccccc34)C2=O)CC1	-7	.	2	.	.
Cc1ccc(-c2cc(C(=O)Nc3sc4c(c3C(=O)NCc3ccco3)CCC4)[nH]n2)c(O)c1	5	-45	8	36*	0
CC(C)(C)C(=O)c1c(N)[nH]c(C(=O)c2ccccc2)c1-c1ccc(Cl)cc1Cl	-11	12	-2	3	.
SMILES	NPR1 activator	Neddylation inh	GC-B act	NadD block	NadD inh conf
N#Cc1c(NC(=O)CSc2nnc(-c3ccco3)n2-c2ccccc2)sc2c1CCC2	0	7	-6	41*	19
Cc1ccccc1-c1ccc(C(=O)NCc2ccccc2)o1	2	12	7	-4	.
O=C1NC[C@H](Cc2ccc(O)cc2)N(C[C@@H]2CCCN2C[C@H](Cc2ccccc2)N2C[C@H](Cc3ccccc3)N(CC3CCCCCC3)C(=O)C2=O)C1=O	1	10	8	52*	43
O=C1NC[C@@H](CCCCN2C[C@H](Cc3ccc(O)cc3)N(CCC3CCCCC3)C(=O)C2=O)N(CC2CCCCC2)C1=O	0	1	9	44*	47*
CCCCCCCCNS(=O)(=O)/C=C/c1ccc(OC)cc1CNC(=O)OC(C)(C)C	-5	.	-7	.	.
O=C(NNc1nc(-c2ccccc2)c2cc(Br)ccc2n1)c1ccc(S(=O)(=O)N2CCCCC2)cc1	-5	1	-3	37*	25
O=C(NCc1cccs1)c1cnn2cccnc12	-1	36	2	-3	.
Cc1ccc(S(=O)(=O)N(C)[C@H]2C[C@H]3c4[nH]c5c(-c6ccccc6)cccc5c4CCN3C(=O)[C@H]2[C@H](C)O)cc1	-6	.	-5	.	.
CN(CCOC(=O)c1cccs1)C1CN(Cc2cn(Cc3ccccc3Cl)nn2)S(=O)(=O)C1 (configuration not stated)	3	.	4	.	.
Cc1c(C(=O)OCC(O)=C(C#N)c2nc3ccccc3[nH]2)oc2ccc(Br)cc12	-8	-28	0	37*	2
COc1cc(C2C(C#N)=C(N)Oc3c2ccc2ccccc32)ccc1OCC(=O)Nc1cccc(C)c1 (configuration not stated)	-4	.	4	30*	41
CCOc1ccc(Br)cc1S(=O)(=O)Nc1ccc(C(=O)OCC(=O)Nc2ccc(C#N)cc2)cc1	-5	8	-9	34*	41
COc1ccc(-n2c(SCC(=O)Nc3sc4c(c3C#N)CCCC4)nnc2-c2ccccc2OC)cc1	-3	-5	-11	41*	45
Nc1[nH]c(C(=O)c2ccccc2)c(-c2ccc(Cl)cc2Cl)c1C(=O)c1ccc(Cl)c(Cl)c1	-9	19	3	36*	5
COc1ccccc1-n1c(SCC(=O)N2CCOCC2)nc2ccccc2c1=O	-1	-10	-4	-11	.
COCCNC(=O)/C(C#N)=C/c1c(N2CCN(c3ccc(OC)cc3)CC2)nc2c(C)cccn2c1=O	5	34	1	-8	.
COC(=O)[C@]12C[C@H](CC(=O)N3CCCC3)C(=O)N(Cc3ccc4c(c3)OCO4)C1=C[C@H](C(C)C)O[C@@H]2C1CC1	-9	.	-8	.	.
O=c1oc2ccccc2cc1-c1nc(-c2cccs2)cs1	9	34	-5	-1	.
O=C(Nc1nc2ccc(F)cc2s1)C1CCN(S(=O)(=O)c2cc([N+](=O)[O-])ccc2Cl)CC1	22	-13	-7	35*	12
FC(F)(F)c1ccccc1Cc1c(-c2ccc(Cl)cc2)nc2c3ccccc3ccn12	-2	12	5	33*	9
CC(=NNc1cc(C)c2cc(C)ccc2n1)c1ccccn1	-3	.	1	.	.
CCOc1cc(/C=N\Nc2ccc([N+](=O)[O-])cc2)ccc1OCC(=O)Nc1ccc(C)c(C)c1	-4	2	1	44*	3
O=C(Nc1ccn(CCCNCc2ccccc2)c(=O)n1)OCc1ccccc1	4	-1	-1	0	.
